Rows were chosen to be rich in hits. Some 1.4% of all compounds tested hit in one or more screens of this group.
C2C12 statin: protects C2C12 myotubes from simvastatin toxicity; rescue of ATP level, % at 7.49 µM; 330,000 compounds, 0.78% hits; AID 602340; ATP luminescence, 48 h; scaled: DMSO 0, geranylgeraniol control 100;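 active = mean ATP rescue above about 67%, or every replicate alone reaching that limit, limit read from the data, passing the limit was not always enough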;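 also: myotubes were challenged with 10 µM simvastatin during compound exposure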
CFTR F508del cor: correctors of CFTR F508del function in bronchial epithelial cells; CFBE cells, YFP halide quenching; stimulated with forskolin plus potentiator P3; % fluorescence drop versus neutral controls; activity (quench increase), % at 7.58 µM; 350,000 compounds, 0.36% hits;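 active = mean added fluorescence quench of at least 8% versus neutral control, with both replicates also reaching 8%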;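 also: cells transiently co-express mutant CFTR-F508del with the halide-sensitive YFP; corrector assay measuring rescue of mutant channel to the surface after 24 h compound exposure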
PglD inh: PglD (C. jejuni) enzyme inhibition | inhibition, % at 12.5 µM | 360,000 compounds, 0.098% hits | purified PglD enzyme, DTNB colorimetric CoA detection; in the data active = inhibition above about 16%, passing the limit was not always enough
ARNT TACC3 PPI: disruptors of human ARNT/TACC3 interaction | Q9Y6A5 | AlphaScreen His-ARNT PAS-B/GST-TACC3 binding, luminescence; TACC3 fragment carries E629A point mutation | inhibition, % at 9.99 µM | 390,000 compounds, 0.66% hits | AID 623870;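 active = mean inhibition of replicates at least 50% and at least half of replicates each reaching 50%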
Hits are given with their value; – = inactive; ? = inconclusive; · = no result given.

SMILES	C2C12 statin	CFTR F508del cor	PglD inh	ARNT TACC3 PPI
O=C(O)c1cccc(Cn2c(Cl)c(/C=N/NC(=O)c3ccc(O)cc3)sc2=O)c1	–	–	–	41
Cc1ccc(S(=O)(=O)N2CCN(C(=O)COC(=O)/C=C/c3ccc(Cl)cc3)CC2)c(C)c1	–	17	–	·
Cc1cc(=O)[nH]c(SCC(=O)Nc2c(C)n(C)n(-c3ccccc3)c2=O)n1	–	–	–	–
C[C@@H]1CN([C@@H](C)CO)C(=O)c2cc(C#Cc3ccccc3F)cnc2O[C@H]1CN(C)S(=O)(=O)c1ccccc1F	?	–	–	–
N=c1sccn1CC(=O)Nc1ccc(S(N)(=O)=O)cc1	–	11	–	–
COc1ccccc1N1CCN(C(=O)c2ccc(-c3ccc(Cl)cc3)o2)CC1	–	9.4	–	–
Cc1c(C(=O)N2CCN(C)CC2)oc2c1C(=O)CC(C)(C)C2	–	–	–	–
Cc1noc(C)c1NC(=O)N(C)C[C@@H]1Oc2ccc(NC(=O)Nc3cccc4ccccc34)cc2CC(=O)N([C@H](C)CO)C[C@@H]1C	–	–	–	·
CCOc1ccc(Nc2ncnc(N)n2)cc1	–	·	–	–
O=C(C[C@@H]1C[C@H]2c3cc(NC(=O)CC4CC4)ccc3O[C@H]2[C@@H](CO)O1)NCc1ccccc1F	–	–	–	–
COc1ccc(OCC(=O)NNC(=O)c2ccccn2)cc1	·	·	·	67
COc1ccc2nc(-c3ccc(N)cc3)[nH]c2c1	–	·	–	–
C[C@@H]1CN([C@@H](C)CO)C(=O)c2cc(NC(=O)Nc3ccc(F)cc3)ccc2O[C@@H](C)CCCCO[C@H]1CN(C)Cc1ccncc1	107	–	–	–
COC(=O)c1ccc(/C=C/c2c(-c3ccc(OC)cc3)oc3ccc(N4CCOCC4)cc23)cc1	–	9.6	–	–
O=C(CSc1nccn1-c1ncc(C(F)(F)F)cc1Cl)c1ccc(Cl)cc1	95	·	–	–
Cc1cc(=O)[nH]c(NN=Cc2c(Cl)cccc2Cl)n1	–	–	–	–
COc1cc(NC(=O)c2ccco2)c(C(=O)OCC(=O)Nc2ncc(Cl)cc2Cl)cc1OC	·	·	–	–
COc1cccc(S(=O)(=O)N[C@H]2C=C[C@H](CC(=O)NCc3ccncc3)O[C@H]2CO)c1	·	–	·	·
C[C@H](CO)N1C[C@H](C)[C@@H](CN(C)C(=O)Nc2cccc3ccccc23)Oc2ccc(NC(=O)Nc3ccc(F)cc3)cc2CC1=O	–	–	–	–
O=C(CSc1nnc2c(n1)[nH]c1ccc(F)cc12)OCc1ccccc1	85	·	–	–
CCOC(=O)c1c(OCC)[nH]c2c1cc(O)c1ccccc12	–	·	–	33.1
c1ccc(CSC2=NNC(c3ccccn3)S2)cc1 (configuration not stated)	·	–	·	–
Cc1ccc(-n2cc(-c3ccccc3)c3c(N4CCN(C)CC4)ncnc32)cc1	·	–	·	–
O=C(C1CCC1)N1CCCCN2[C@H](C1)[C@H](c1ccc(C#CC3CCCC3)cc1)[C@@H]2CO	·	–	–	–
COc1ccc(CCNc2nc3ccccc3n3nnnc23)cc1OC	–	–	–	–
SMILES	C2C12 statin	CFTR F508del cor	PglD inh	ARNT TACC3 PPI
COCCNCC(=O)NC12CC3CC(CC(C3)C1)C2	117	·	–	–
CC(C)n1c(SCC(=O)Nc2nc3c(s2)CCCC3)nc2c1c(=O)n(C)c(=O)n2C	99	·	–	·
Brc1ccc2cccnc2c1	–	·	–	–
C[C@H]1CN([C@@H](C)CO)S(=O)(=O)c2ccc(C#CC3CC3)cc2O[C@@H]1CN(C)C(=O)c1cccnc1	–	–	–	–
CCC(=O)N1CC2(CCN(Cc3ccncc3)CC2)c2c(n(C)c3cc(OC)ccc23)[C@H]1CO	·	–	·	·
COc1ccc(Cc2nc(C(=O)Nc3ccc(OC)cc3)cs2)cc1	122.4	·	–	·
C[C@@H]1CCCCO[C@H](CN(C)C(=O)Nc2ccc3c(c2)OCO3)[C@@H](C)CN([C@@H](C)CO)C(=O)c2cc(NS(=O)(=O)c3cn(C)cn3)ccc2O1	·	–	–	–
Cc1ccc(-n2cc(-c3ccccc3)c3c(N4CCOCC4)ncnc32)cc1	·	8.2	·	–
O=C(Cc1ccccc1)NCC(=O)N/N=C/c1ccc([N+](=O)[O-])s1	163	–	–	–
C[C@@H]1CN([C@@H](C)CO)C(=O)c2cc(C#CC3CC3)cnc2O[C@H]1CN(C)C(=O)C1CCCCC1	–	–	·	·
CCOC(=O)c1ccc(-c2c(-c3cc(OC)c(OC)c(OC)c3)noc2C)cc1F	·	16	–	–
COc1ccc(S(=O)(=O)Nc2cc(C(=O)NCCC(C)C)ccc2N2CCOCC2)cc1	93	·	–	·
CCOc1ccccc1/C=N/NC(=O)CSc1n[nH]c(=O)[nH]c1=O	·	–	·	–
C[C@@H]1CN([C@@H](C)CO)C(=O)c2cc(NS(C)(=O)=O)ccc2O[C@H]1CN(C)Cc1ccc(C(F)(F)F)cc1	–	–	–	–
Cc1ccc(S(=O)(=O)N(C)C[C@H]2OCCCC[C@@H](C)Oc3ccc(NS(=O)(=O)c4ccccc4)cc3C(=O)N([C@@H](C)CO)C[C@@H]2C)cc1	–	–	–	–
Cc1cccc(S(=O)(=O)N2C[C@H]3[C@@H](c4ccccc42)[C@@H](CO)N3Cc2ccccn2)c1	–	–	–	–
O=C(NCC[C@@H]1CC[C@@H](NS(=O)(=O)c2cccc(F)c2)[C@@H](CO)O1)C1CCC1	–	–	–	–
CC(C)CC(=O)NC(=S)NNC(=O)c1ccc(NC(=O)C2CCCCC2)cc1	·	·	·	68
COc1cc(-c2cnc3c(NC=O)cc(-c4cccc(C(F)(F)F)c4)cn23)cc(OC)c1OC	–	8.7	–	·
C/C(CC(=O)Nc1ccc(N(C)C)cc1)=N\NC(=O)c1ccccn1	–	·	–	51.7
C[C@@H]1CCCCO[C@H](CN(C)S(=O)(=O)c2ccc(F)cc2)[C@H](C)CN([C@@H](C)CO)C(=O)c2cc(NC(=O)Cc3ccccc3)ccc2O1	152	–	–	–
O=C1CSC(c2cn(-c3ccccc3)nc2-c2ccccc2)N1Cc1ccco1 (configuration not stated)	74	·	–	–
COc1cc(/C=C/C(=O)O)ccc1O	–	–	–	–
Cc1ccc(C2NC(=O)c3ccccc3N2)c(C)c1 (configuration not stated)	·	11	·	–
O=C(N/N=C/c1cc(Br)c(O)c(Br)c1O)c1cccnc1	–	–	–	70
SMILES	C2C12 statin	CFTR F508del cor	PglD inh	ARNT TACC3 PPI
CC(c1nc2ccccc2c(=O)[nH]1)N1CCN(C)CC1 (configuration not stated)	117	·	–	–
O=C(C[C@@H]1C[C@@H]2c3cc(NC(=O)CC4CC4)ccc3O[C@@H]2[C@@H](CO)O1)NCc1ccc2c(c1)OCO2	–	–	–	–
CO[C@@H]1CN(C)C(=O)c2ccc(NS(=O)(=O)c3cn(C)cn3)cc2OC[C@H](C)N(CCC(F)(F)F)C[C@H]1C	·	–	·	·
COc1cc(NCCCNC(C)C)c2nccc(C)c2c1	–	–	–	76.8
CCOc1ccc(CCNC(=O)COC(=O)COc2ccccc2C)cc1OCC	·	–	·	–
CC1=NN(C(N)=S)C(=O)C1N=Nc1ccccc1O (configuration not stated)	–	–	–	75.9
CN1CCN(c2nc(-c3ccccn3)nc3ccccc23)CC1	–	·	–	67

Assay outcomes deposited in PubChem BioAssay by Broad Institute.
